Measurements reported in PubChem BioAssay AID540308 (The Scripps Research Institute Molecular Screening Center, 2011).
About 3,500 (0.97%) of roughly 360,000 compounds were called active.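 The calls were made as follows: active = activation above a per-plate cutoff, the mean activation of sample wells on that plate plus 3 SD (cut at about 8% in these data); inactive = the rest.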 The list comes from a sample in which actives are over-represented; it also holds similar structures and randomly drawn compounds.

The compounds below were run against Melanocortin receptor 4 (Homo sapiens) (UniProt P32245) (assay: MC4R agonists recruiting beta-arrestin, primary screen, cell-based, luminescence, agonist arm of biased-ligand search (AID 540308)). Conditions: U2OS MC4R beta-arrestin complementation, at 8.9 µM, active compounds read high, percent of melanotan II response, DMSO zero.
Melanocortin receptor 4 (Homo sapiens), sequence (P32245 whole entry, looked up): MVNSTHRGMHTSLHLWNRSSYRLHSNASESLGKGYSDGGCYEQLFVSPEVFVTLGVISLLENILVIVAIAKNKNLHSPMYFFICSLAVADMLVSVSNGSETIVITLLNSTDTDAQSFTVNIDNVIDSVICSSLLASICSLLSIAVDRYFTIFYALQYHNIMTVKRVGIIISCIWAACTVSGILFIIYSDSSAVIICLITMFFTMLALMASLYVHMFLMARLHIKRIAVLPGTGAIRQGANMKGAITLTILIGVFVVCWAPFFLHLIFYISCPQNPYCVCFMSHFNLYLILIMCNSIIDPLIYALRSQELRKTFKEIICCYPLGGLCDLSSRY

SMILES	activation
O=C(Nc1cccc(Cc2ccccc2)c1)Nc1ccc2nc([C@@H]3O[C@H](CO)[C@@H](O)[C@H](O)[C@H]3O)[nH]c2c1	-0.22% (inactive)
Fc1ccc(-c2csc(-c3ccc(C4SCCS4)cc3)n2)cc1F	1.21% (inactive)
COc1cccc(CNC(=O)c2nnn(CC(=O)Nc3cc(C)ccc3C)c2N)c1	3.53% (inactive)
CCS(=O)(=O)Nc1cccc(-c2cc(-c3ccccc3)c3cc(C)ccc3n2)c1	8.87% (active)
CCNC(=O)C1(C)CCCN(C(=O)c2ccc3ccccc3n2)C1 (stereo not given)	-0.3% (inactive)
CCOc1ccc(Cl)cc1-c1cc(C(=O)NCc2cccs2)[nH]n1	1.31% (inactive)
Cc1ccccc1CN1C(=O)c2ccccc2Sc2ccc(C(=O)NCCCN3CCOCC3)cc21	3.09% (inactive)
COc1ccc(NC(=O)CN(C)C(=O)c2ccc(COc3ccccc3)o2)cc1	-0.54% (inactive)
O=C(Cn1nnc(-c2ccccc2)n1)N/N=C/c1ccc(-c2ccc(Cl)cc2)o1	9.43% (active)
O=C(CSc1cccc2cccnc12)N/N=C/c1cccnc1	-5.02% (inactive)
Cc1nc(C(F)(F)F)ccc1C(=O)N1CCC1(C)C(=O)NS(=O)(=O)c1ccccc1 (stereo not given)	-2.41% (inactive)
CCc1ccc(CN(C)C(=O)C2CCC(=O)N(Cc3cccc(OC)c3)C2)nc1 (stereo not given)	-1.43% (inactive)
Cc1ccccc1Cn1c(C)c(C(=O)NCc2cccc(C(F)(F)F)c2)sc1=O	2.6% (inactive)
CC1(C(=O)N/N=C/c2cc3c(cc2Br)OCO3)CC1(Br)Br (stereo not given)	-3.59% (inactive)
COc1ccc(OC)c(C(O)c2ncc(-c3cccc(C(F)(F)F)c3)[nH]2)c1 (stereo not given)	-1.84% (inactive)
CC1(C(=O)NS(=O)(=O)C2CC2)CCCN(C(=O)CSc2ccccc2)C1 (stereo not given)	0.3% (inactive)
N/C(=N\OC(=O)N1c2ccccc2Sc2ccccc21)c1ccc(Br)cc1	8.26% (active)
Cc1cc(OCc2cc(C(=O)NCc3cc(C(C)C)no3)no2)cc(C)c1Cl	10% (active)
CCOC(=O)c1cccc(NC(=O)c2ccc(F)cc2F)c1	-1.66% (inactive)
Cc1c(C(=O)NCC2CC2)sc(=O)n1Cc1cccc(F)c1	1.11% (inactive)
CCCNC(=O)C1(C)CCN1C(=O)C1(c2ccccc2)CC1 (stereo not given)	1.14% (inactive)
O=C(Nc1ccc2oc(-c3ccc4ccccc4c3)nc2c1)c1cccs1	14.3% (active)
COc1ccc(C(N)c2csc(NC(=O)Nc3cccc(C(F)(F)F)c3)n2)cc1 (stereo not given)	9.99% (active)
CN(C)c1cccc(NC(=O)c2ccc(-c3ccc(F)c(F)c3)c3ccoc23)c1	0.91% (inactive)
CCCCCNC(=O)c1cccnc1SCC(=O)Nc1ccccc1OC	-0.84% (inactive)
